# About 2,000 (36%) of roughly 5,500 compounds were called active. Another 18% or so got no clear call; they are omitted. This is one part of the list. Unmarked numbers belong to inactive results. Rule as the data show it: active = normalized growth mostly below about 0.91 (no sharp cut-off); inconclusive = no clear call, values can overlap the other calls; inactive = mostly above about 0.92.
# Assay: chemical genetic growth profiling, strain panel (AID 1159580);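 also: tested at 20 µM; growth read once vehicle control cultures reached saturation at 30 °C; 1 = growth at the plate median or of vehicle wells; lower values mean less growth of the strain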
# Conditions: growth OD
compound,measurement,setting,value
Cc1cc(=O)[nH]c(=S)[nH]1,normalized growth,"S. cerevisiae deletion strains, locus YJR075W, strain HOC1, hits give low values",1.02
same,normalized growth,"S. cerevisiae deletion strains, locus YKL009W, strain mrt4, hits give low values",0.999
same,normalized growth,"S. cerevisiae deletion strains, locus YKL068W, hits give low values",1
same,normalized growth,"S. cerevisiae deletion strains, locus YKL085W, strain MDH1 (second series), hits give low values",0.977
same,normalized growth,"S. cerevisiae deletion strains, locus YKL085W, strain MDH1, hits give low values",0.977
same,normalized growth,"S. cerevisiae deletion strains, locus YKL160W, strain elf1, hits give low values",0.974
same,normalized growth,"S. cerevisiae deletion strains, locus YKL190W, strain CNB1, hits give low values",1
same,normalized growth,"S. cerevisiae deletion strains, locus YKR001C, strain vps1, hits give low values",1.01
same,normalized growth,"S. cerevisiae deletion strains, locus YKR026C, strain gcn3, hits give low values",0.992
same,normalized growth,"S. cerevisiae deletion strains, locus YKR091W, strain srl3, hits give low values",0.967
same,normalized growth,"S. cerevisiae deletion strains, locus YLL001W, strain dnm1, hits give low values",1.01
same,normalized growth,"S. cerevisiae deletion strains, locus YLL026W, hits give low values",0.979
same,normalized growth,"S. cerevisiae deletion strains, locus YLL041C, strain sdh2, hits give low values",0.978
same,normalized growth,"S. cerevisiae deletion strains, locus YLR027C, strain aat2, hits give low values",0.973
same,normalized growth,"S. cerevisiae deletion strains, locus YLR039C, strain RIC1, hits give low values",1.03
same,normalized growth,"S. cerevisiae deletion strains, locus YLR058C, strain SHM2, hits give low values",1.01
same,normalized growth,"S. cerevisiae deletion strains, locus YLR102C, strain apc9, hits give low values",1
same,normalized growth,"S. cerevisiae deletion strains, locus YLR113W, strain HOG1, hits give low values",1.03
same,normalized growth,"S. cerevisiae deletion strains, locus YLR221C, strain rsa3, hits give low values",0.973
same,normalized growth,"S. cerevisiae deletion strains, locus YLR258W, strain gsy2, hits give low values",0.98
same,normalized growth,"S. cerevisiae deletion strains, locus YLR262C, strain YPT6 (second series), hits give low values",0.981
same,normalized growth,"S. cerevisiae deletion strains, locus YLR262C, strain YPT6, hits give low values",1.07
same,normalized growth,"S. cerevisiae deletion strains, locus YLR268W, strain sec22, hits give low values",1.08
same,normalized growth,"S. cerevisiae deletion strains, locus YLR320W, strain mms22, hits give low values",0.956
same,normalized growth,"S. cerevisiae deletion strains, locus YLR330W, strain CHS5, hits give low values",1.01
same,normalized growth,"S. cerevisiae deletion strains, locus YLR342W, strain FKS1 (second series), hits give low values",1
same,normalized growth,"S. cerevisiae deletion strains, locus YLR342W, strain FKS1, hits give low values",0.985
same,normalized growth,"S. cerevisiae deletion strains, locus YLR357W, strain rsc2, hits give low values",0.944
same,normalized growth,"S. cerevisiae deletion strains, locus YLR370C, strain arc18, hits give low values",0.973
same,normalized growth,"S. cerevisiae deletion strains, locus YLR371W, strain rom2, hits give low values",1.02
same,normalized growth,"S. cerevisiae deletion strains, locus YLR384C, strain iki3, hits give low values",0.989
same,normalized growth,"S. cerevisiae deletion strains, locus YLR418C, strain cdc73, hits give low values",1.02
same,normalized growth,"S. cerevisiae deletion strains, locus YML016C, strain PPZ1, hits give low values",1.01
same,normalized growth,"S. cerevisiae deletion strains, locus YML032C, strain rad52, hits give low values",1.04
same,normalized growth,"S. cerevisiae deletion strains, locus YML120C, strain ndi1, hits give low values",0.972
same,normalized growth,"S. cerevisiae deletion strains, locus YML124C, strain tub3, hits give low values",1
same,normalized growth,"S. cerevisiae deletion strains, locus YMR058W, strain fet3, hits give low values",0.976
same,normalized growth,"S. cerevisiae deletion strains, locus YMR078C, strain ctf18, hits give low values",1.01
same,normalized growth,"S. cerevisiae deletion strains, locus YMR125W, strain sto1, hits give low values",0.933
same,normalized growth,"S. cerevisiae deletion strains, locus YMR129W, hits give low values",0.969
same,normalized growth,"S. cerevisiae deletion strains, locus YMR205C, strain PFK2, hits give low values",0.976
same,normalized growth,"S. cerevisiae deletion strains, locus YMR223W, strain ubp8, hits give low values",0.989
same,normalized growth,"S. cerevisiae deletion strains, locus YMR231W, strain pep5, hits give low values",1
same,normalized growth,"S. cerevisiae deletion strains, locus YMR263W, strain SAP30, hits give low values",1.03
same,normalized growth,"S. cerevisiae deletion strains, locus YMR307W, strain GAS1, hits give low values",1.05
same,normalized growth,"S. cerevisiae deletion strains, locus YNL067W, strain RPL9B, hits give low values",1.02
same,normalized growth,"S. cerevisiae deletion strains, locus YNL071W, strain lat1, hits give low values",0.963
same,normalized growth,"S. cerevisiae deletion strains, locus YNL128W, strain TEP1, hits give low values",1
same,normalized growth,"S. cerevisiae deletion strains, locus YNL153C, strain GIM3, hits give low values",1.03
same,normalized growth,"S. cerevisiae deletion strains, locus YNL183C, strain NPR1, hits give low values",0.977
same,normalized growth,"S. cerevisiae deletion strains, locus YNL209W, strain ssb2, hits give low values",0.973
same,normalized growth,"S. cerevisiae deletion strains, locus YNL233W, strain BNI4, hits give low values",1.02
same,normalized growth,"S. cerevisiae deletion strains, locus YNL248C, strain rpa49, hits give low values",0.872 (active)
same,normalized growth,"S. cerevisiae deletion strains, locus YNL250W, strain rad50, hits give low values",1.01
same,normalized growth,"S. cerevisiae deletion strains, locus YNL271C, strain bni1, hits give low values",1.01
same,normalized growth,"S. cerevisiae deletion strains, locus YNL298W, strain CLA4, hits give low values",1.01
same,normalized growth,"S. cerevisiae deletion strains, locus YNL307C, strain MCK1, hits give low values",1.01
same,normalized growth,"S. cerevisiae deletion strains, locus YNL322C, strain KRE1 (second series), hits give low values",0.969
same,normalized growth,"S. cerevisiae deletion strains, locus YNL322C, strain KRE1, hits give low values",1
same,normalized growth,"S. cerevisiae deletion strains, locus YNR049C, strain mso1, hits give low values",0.978
same,normalized growth,"S. cerevisiae deletion strains, locus YNR052C, strain pop2, hits give low values",1.01
same,normalized growth,"S. cerevisiae deletion strains, locus YOL006C, strain TOP1, hits give low values",1.08
same,normalized growth,"S. cerevisiae deletion strains, locus YOL012C, strain htz1",1.27
same,normalized growth,"S. cerevisiae deletion strains, locus YOL147C, strain pex11, hits give low values",1
same,normalized growth,"S. cerevisiae deletion strains, locus YOR001W, strain rrp6, hits give low values",0.975
same,normalized growth,"S. cerevisiae deletion strains, locus YOR061W, strain CKA2, hits give low values",1.01
same,normalized growth,"S. cerevisiae deletion strains, locus YOR069W, strain VPS5, hits give low values",1.01
same,normalized growth,"S. cerevisiae deletion strains, locus YOR070C, strain gyp1, hits give low values",0.987
same,normalized growth,"S. cerevisiae deletion strains, locus YOR080W, strain dia2, hits give low values",0.965
same,normalized growth,"S. cerevisiae deletion strains, locus YOR083W, strain WHI5, hits give low values",0.964
same,normalized growth,"S. cerevisiae deletion strains, locus YOR106W, strain vam3, hits give low values",0.999
same,normalized growth,"S. cerevisiae deletion strains, locus YOR136W, strain idh2, hits give low values",1
same,normalized growth,"S. cerevisiae deletion strains, locus YOR144C, strain elg1, hits give low values",1
same,normalized growth,"S. cerevisiae deletion strains, locus YOR184W, strain ser1, hits give low values",1.01
same,normalized growth,"S. cerevisiae deletion strains, locus YOR231W, strain MKK1, hits give low values",1.03
same,normalized growth,"S. cerevisiae deletion strains, locus YOR265W, strain rbl2, hits give low values",0.98
same,normalized growth,"S. cerevisiae deletion strains, locus YOR270C, strain vph1, hits give low values",0.976
same,normalized growth,"S. cerevisiae deletion strains, locus YOR290C, strain snf2, hits give low values",0.94
same,normalized growth,"S. cerevisiae deletion strains, locus YOR316C, strain cot1, hits give low values",1.01
same,normalized growth,"S. cerevisiae deletion strains, locus YPL051W, strain arl3, hits give low values",0.982
same,normalized growth,"S. cerevisiae deletion strains, locus YPL055C, strain LGE1, hits give low values",1
same,normalized growth,"S. cerevisiae deletion strains, locus YPL078C, strain atp4, hits give low values",0.973
same,normalized growth,"S. cerevisiae deletion strains, locus YPL106C, strain sse1, hits give low values",0.919
same,normalized growth,"S. cerevisiae deletion strains, locus YPL240C, strain hsp82, hits give low values",0.958
same,normalized growth,"S. cerevisiae deletion strains, locus YPL241C, strain CIN2, hits give low values",1.01
same,normalized growth,"S. cerevisiae deletion strains, locus YPL256C, strain CLN2, hits give low values",1.12
same,normalized growth,"S. cerevisiae deletion strains, locus YPR119W, strain clb2, hits give low values",1
same,normalized growth,"S. cerevisiae deletion strains, locus YPR141C, strain kar3, hits give low values",1
same,normalized growth,"S. cerevisiae deletion strains, locus YPR163C, strain tif3, hits give low values",1.01
same,normalized growth,"S. cerevisiae deletion strains, locus YPR167C, strain met16, hits give low values",1.01
same,normalized growth,"S. cerevisiae deletion strains, strain wtn01, hits give low values",1.03
same,normalized growth,"S. cerevisiae strains, strain wild type, hits give low values",1.01

# Reference: PubChem BioAssay AID1159580 (chemical genetic matrix, 2015)
